Measurements published in PubChem BioAssay (NCATS).
“And” between values parts separate entries of the source, which are not always exact repeats. Equal values may be shown once. Results filed as inconclusive are left out. Some compounds were tested as several samples or in several runs, with calls that do not always agree. The source made the active and inactive calls. Unless noted, calls follow the shape of the dose curve; as a rule, active = well fitted curve in the direction sought with a large enough effect; inconclusive = small, poorly fitted or top-dose-only effect, or another doubt; inactive = no such curve, though single readings can be large; an effect the other way counts as inactive or inconclusive.

Legend:
[1] = Cellular Toxicity (caspase-3) SHSY5Y (AID 657)
Procedure, shortened: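 SH-SY5Y human neuroblastoma cells (1500/well) were treated with compounds for 16 h at 37 °C, then Caspase-Glo 3/7 luminescence was read after 1 h at room temperature. Data normalized to DMSO and 10 uM staurosporine; AC50 from Hill fits.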

[2] = Cellular Toxicity (caspase-3) SK-N-SH (AID 661);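 also: 0% = DMSO basal and 100% = 10 µM staurosporine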
Procedure, shortened: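 Human SK-N-SH neuroblastoma cells, 1500/well, were exposed to compounds for 16 hours at 37 °C. Caspase-Glo 3/7 luminescence was normalized to DMSO (basal) and 10 uM staurosporine (100%), and AC50 came from a Hill fit.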

[3] = Cellular Toxicity (caspase-3) NIH 3T3 (AID 666);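 also: caspase signal read after 16 h compound exposure; 0% = DMSO basal and 100% = 100 µM tamoxifen stimulation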
Procedure, shortened: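 Mouse NIH 3T3 fibroblasts (1000/well) treated 16 h at 37 C; caspase-3/7 activity measured by Caspase-Glo 3/7 luminescence after 20 min. Normalized to DMSO and 100 uM tamoxifen; AC50 from Hill fits.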

[4] = target: Cytochrome P450 3A4 (Homo sapiens) (UniProt P08684); experiment: qHTS Assay for Inhibitors and Substrates of Cytochrome P450 3A4 (AID 884); also: nearly all actives have a fitted effect of over 50% in size; also: potency is read from the fitted curve at half-maximal effect
Chain of Cytochrome P450 3A4 (Homo sapiens) (P08684 whole entry, looked up): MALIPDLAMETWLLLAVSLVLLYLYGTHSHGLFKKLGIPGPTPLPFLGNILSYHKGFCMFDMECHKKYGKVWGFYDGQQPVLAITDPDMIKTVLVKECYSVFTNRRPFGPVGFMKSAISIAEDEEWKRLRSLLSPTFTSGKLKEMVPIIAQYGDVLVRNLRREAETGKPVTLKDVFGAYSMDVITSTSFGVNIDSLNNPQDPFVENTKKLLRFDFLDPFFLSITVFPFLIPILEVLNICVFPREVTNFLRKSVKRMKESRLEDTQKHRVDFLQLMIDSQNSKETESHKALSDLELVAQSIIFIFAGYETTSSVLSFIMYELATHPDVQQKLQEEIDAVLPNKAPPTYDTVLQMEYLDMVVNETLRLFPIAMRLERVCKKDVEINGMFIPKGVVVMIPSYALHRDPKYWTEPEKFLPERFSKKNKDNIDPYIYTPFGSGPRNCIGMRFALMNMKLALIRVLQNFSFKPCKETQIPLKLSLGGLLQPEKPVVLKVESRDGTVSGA
Procedure, shortened: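 20 nM human CYP3A4 with 25 uM Luciferin-PPXE (at KM) in 200 mM KPO4, preincubated 10 min with compound; NADPH regeneration started a 60 min RT reaction. Luciferin detected by luminescence, normalized to 57 uM ketoconazole as full inhibition.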

[5] = MultiTox-Fluor Cytotoxicity Assay - LYMP1-001 - Live Cells (AID 947);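 also: 0% = DMSO only and full inhibition = tetraoctylammonium bromide control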
[6] = Cell Viability - LYMP2-004 (AID 966);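 also: plate controls were DMSO only for no effect and tetraoctylammonium bromide control for full effect; nearly all actives have a fitted effect of over 65% in size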
Procedure, shortened: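 Lymphoblastoid LYMP2-004 cells, 2500 per well, were preincubated for 5 hr and then treated with compound for 24 h at 37 C in complete medium. Viability was read as cellular ATP by CellTiter-Glo luminescence, and AC50 values were taken from Hill fits to concentration-response data.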

[7] = Cell Viability - LYMP2-005 (AID 967);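 also: series mostly up to about 92 µM; plate controls were DMSO only for no effect and 92 µM tetraoctylammonium bromide control for full effect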
Procedure, shortened: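 CellTiter-Glo luminescence (cellular ATP) read-out; LYMP2-005 lymphoblastoid cells, 2500/well, 5 h pre-incubation, then 24 h compound exposure at 37 C in complete medium. Tetraoctylammonium bromide positive control; AC50 by standard Hill fit.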

[8] = Cell Viability - LYMP2-009 (AID 968);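 also: series mostly up to about 92 µM; 0% = DMSO alone and the full-kill end = tetraoctylammonium bromide at 92 µM; nearly all actives have a fitted effect of over 55% in size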
[9] = Cell Viability - LYMP2-008 (AID 980); also: % is scaled to controls: 0 for no effect and ±100 for the full control effect; nearly all actives have a fitted effect of over 60% in size
Procedure, shortened: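 LYMP2-008 lymphoblastoid cells (2500/well) plated 5 h, then treated 24 h at 37 C in complete medium. Viability read as intracellular ATP by CellTiter-Glo luminescence after 30 min at room temperature; AC50 from Hill fits.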

[10] = target: Glucocorticoid receptor (Homo sapiens) (UniProt P04150); experiment: qHTS assay for small molecule agonists of glucocorticoid receptor signaling (AID 588532; active = well fitted curve in the direction sought with a large enough effect in the signal ratio, with a control signal flat; the % refers to the signal ratio;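 also: 100% = dexamethasone at 0.1 µM and 0% = DMSO only wells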); details: HeLa MMTV-bla, beta-lactamase ratio, agonist, 18 h; stronger effect = higher value; percent of dexamethasone control, DMSO zero
Chain of Glucocorticoid receptor (Homo sapiens) (P04150 whole entry, looked up): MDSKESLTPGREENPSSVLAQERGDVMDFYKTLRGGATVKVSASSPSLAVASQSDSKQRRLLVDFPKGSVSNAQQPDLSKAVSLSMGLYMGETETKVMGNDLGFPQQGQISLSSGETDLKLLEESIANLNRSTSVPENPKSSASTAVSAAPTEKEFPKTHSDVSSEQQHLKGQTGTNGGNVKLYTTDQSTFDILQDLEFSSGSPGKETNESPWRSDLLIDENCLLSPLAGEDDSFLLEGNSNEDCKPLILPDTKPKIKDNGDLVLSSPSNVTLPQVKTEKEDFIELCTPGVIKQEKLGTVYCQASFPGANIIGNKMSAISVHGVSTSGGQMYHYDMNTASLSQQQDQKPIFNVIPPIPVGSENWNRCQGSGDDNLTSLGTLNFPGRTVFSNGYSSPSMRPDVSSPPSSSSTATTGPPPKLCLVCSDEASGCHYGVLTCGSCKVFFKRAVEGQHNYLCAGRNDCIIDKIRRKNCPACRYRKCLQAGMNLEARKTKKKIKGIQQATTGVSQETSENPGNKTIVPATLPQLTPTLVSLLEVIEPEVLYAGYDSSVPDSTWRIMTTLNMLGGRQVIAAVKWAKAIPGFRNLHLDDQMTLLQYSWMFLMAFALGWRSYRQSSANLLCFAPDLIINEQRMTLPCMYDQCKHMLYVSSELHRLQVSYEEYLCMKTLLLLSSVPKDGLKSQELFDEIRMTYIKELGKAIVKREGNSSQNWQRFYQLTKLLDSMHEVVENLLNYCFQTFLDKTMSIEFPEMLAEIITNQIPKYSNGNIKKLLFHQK
Procedure, shortened: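 Agonist-mode qHTS: GRE-driven beta-lactamase in HeLa cells exposed 18 h to titrated compounds (up to 92 uM), then CCF4 ratio read after 2 h at RT; Hill-fitted EC50, efficacy relative to 0.1 uM dexamethasone.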

[11] = target: Glucocorticoid receptor (Homo sapiens) (UniProt P04150); experiment: qHTS assay for small molecule antagonists of glucocorticoid receptor signaling (AID 588533; active = well fitted inhibition curve with a large enough effect in the signal ratio, with a control signal flat, not every such curve was filed as active; the % refers to the signal ratio;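 also: cells stimulated with 2 nM dexamethasone as agonist; % is scaled to controls: 0 for no effect and ±100 for the full control effect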)
Procedure, shortened: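 Antagonist-mode qHTS: compound titrations added to GRE-bla HeLa cells, then dexamethasone 2 nM final; 18 h, 37 C. CCF4 FRET fluorescence normalized to dexamethasone and DMSO; IC50 from Hill fit.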

[12] = target: Vitamin D3 receptor (Homo sapiens) (UniProt P11473); experiment: qHTS assay for small molecule agonists of vitamin D receptor signaling (AID 588543; calls by dose curve;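 also: 0% = DMSO basal and 100% = reference agonist control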)
Chain of Vitamin D3 receptor (Homo sapiens) (P11473 whole entry, looked up): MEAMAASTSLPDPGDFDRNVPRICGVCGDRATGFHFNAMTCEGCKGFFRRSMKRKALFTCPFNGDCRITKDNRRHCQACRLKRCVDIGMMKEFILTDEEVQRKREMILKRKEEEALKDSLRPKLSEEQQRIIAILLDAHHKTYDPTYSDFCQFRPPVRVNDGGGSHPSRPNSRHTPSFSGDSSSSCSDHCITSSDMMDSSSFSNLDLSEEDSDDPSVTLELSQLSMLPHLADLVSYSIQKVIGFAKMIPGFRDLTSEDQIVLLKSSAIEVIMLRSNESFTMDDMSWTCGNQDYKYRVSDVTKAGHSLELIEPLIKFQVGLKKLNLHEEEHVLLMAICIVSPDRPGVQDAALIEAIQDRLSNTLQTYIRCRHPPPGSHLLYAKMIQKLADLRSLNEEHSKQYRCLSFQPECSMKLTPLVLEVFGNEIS
Procedure, shortened: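 GeneBLAzer VDR-UAS-bla HEK293T cells in 2% charcoal-stripped FBS medium were dosed with compound titrations for 16 h at 37 °C; CCF4 β-lactamase readout (405 nm ex, 460/530 nm em). EC50 and efficacy from Hill fits, normalized to 50 nM calcitriol (100%) and DMSO (0%).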

[13] = target: Thyroid hormone receptor beta (Homo sapiens) (UniProt P10828); experiment: qHTS assay for small molecule antagonists of thyroid hormone receptor beta signaling (AID 588547; active = well fitted inhibition curve with a large enough effect in the signal ratio, with a control signal flat, not every such curve was filed as active; the % refers to the signal ratio;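 also: cells stimulated with 0.4 nM T3 agonist during compound exposure; series mostly up to about 77 µM; % is scaled to controls: 0 for no effect and ±100 for the full control effect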); details: TR-UAS-bla HEK293, beta-lactamase ratio, antagonist mode, 18 h
Chain of Thyroid hormone receptor beta (Homo sapiens) (P10828 whole entry, looked up): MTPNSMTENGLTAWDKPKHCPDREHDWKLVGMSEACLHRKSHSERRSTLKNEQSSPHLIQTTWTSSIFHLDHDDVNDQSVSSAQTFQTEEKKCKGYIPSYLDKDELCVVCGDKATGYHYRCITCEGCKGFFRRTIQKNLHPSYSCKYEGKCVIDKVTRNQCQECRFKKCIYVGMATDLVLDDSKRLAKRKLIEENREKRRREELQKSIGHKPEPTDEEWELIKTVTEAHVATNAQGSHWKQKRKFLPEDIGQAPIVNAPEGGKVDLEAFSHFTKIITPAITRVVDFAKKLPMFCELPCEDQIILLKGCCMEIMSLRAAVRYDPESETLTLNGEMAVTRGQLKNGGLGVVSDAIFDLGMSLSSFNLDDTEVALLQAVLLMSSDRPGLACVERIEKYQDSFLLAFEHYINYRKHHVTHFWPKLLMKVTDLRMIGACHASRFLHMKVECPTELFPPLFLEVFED
Procedure, shortened: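 Inhibition of T3-driven (0.4nM final) beta-lactamase reporter activity was measured over 0.59 nM to 92 uM compound after 18 h at 37 C. The cells were GripTite HEK293 TR-UAS-bla in charcoal/dextran-stripped serum, with CCF4 ratio read-out and IC50 from Hill fits.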

[14] = qHTS assay for small molecule activators of the p53 signaling pathway (AID 651743; active = well fitted activation curve with a large enough effect in the signal ratio, not every such curve was filed as active; the % refers to the signal ratio; also: series mostly up to about 92 µM; % of control where 0% means no effect); details: HCT-116 p53RE-bla, beta-lactamase FRET ratio, 16 h; activation: stronger effect = higher value
Procedure, shortened: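 Read-out is fluorescence intensity from the LiveBLAzer B/G FRET substrate, added for 2 hours at room temperature after HCT-116 p53RE-bla cells had been incubated with compounds for 16 hours at 37 C.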

[15] = qHTS assay for small molecule disruptors of the mitochondrial membrane potential - 5 hr assay (AID 651755; calls by dose curve; also: % is scaled to controls: 0 for no effect and ±100 for the full control effect; nearly all actives have a fitted effect of over 40% in size)
Procedure, shortened: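 HepG2, 2,000 cells/well, overnight attach; cpd or DMSO 5 hr, 37C/5% CO2; Mito-MPS 30 min 37C; fluor 490/535 + 540/590 nm.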

[16] = target: Tumor necrosis factor (Homo sapiens) (UniProt P01375); experiment: qHTS assay to identify small molecules that stimulate Tumor Necrosis Factor-alpha (TNF-alpha) secretion (AID 651757; active = well fitted curve in the direction sought with a large enough effect in the signal ratio; the % refers to the signal ratio; also: 0% is about no effect)
Chain of Tumor necrosis factor (Homo sapiens) (P01375 whole entry, looked up): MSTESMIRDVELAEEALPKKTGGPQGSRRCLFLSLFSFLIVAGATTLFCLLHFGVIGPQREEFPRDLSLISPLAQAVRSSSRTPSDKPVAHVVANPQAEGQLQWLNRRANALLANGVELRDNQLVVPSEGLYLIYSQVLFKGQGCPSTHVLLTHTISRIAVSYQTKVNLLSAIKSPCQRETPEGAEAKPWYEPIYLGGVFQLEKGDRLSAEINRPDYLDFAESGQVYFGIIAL
Procedure, shortened: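 THP-1 cells (3000/well) exposed to compounds 17 hrs at 37 C. Secreted TNF-alpha detected by HTRF with cryptate- and XL665-labeled anti-TNF-alpha antibodies after 3 hr at room temperature.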

[17] = target: Nuclear receptor subfamily 1 group I member 2 (Rattus norvegicus) (UniProt Q9R1A7); experiment: qHTS assay for small molecule activators of the rat pregnane X receptor (rPXR) signaling pathway (AID 651751; call rule not given here; also: 0% is about no effect); details: rPXR reporter cells, luciferase (One-Glo), 24 h
Chain of Nuclear receptor subfamily 1 group I member 2 (Rattus norvegicus) (Q9R1A7 whole entry, looked up): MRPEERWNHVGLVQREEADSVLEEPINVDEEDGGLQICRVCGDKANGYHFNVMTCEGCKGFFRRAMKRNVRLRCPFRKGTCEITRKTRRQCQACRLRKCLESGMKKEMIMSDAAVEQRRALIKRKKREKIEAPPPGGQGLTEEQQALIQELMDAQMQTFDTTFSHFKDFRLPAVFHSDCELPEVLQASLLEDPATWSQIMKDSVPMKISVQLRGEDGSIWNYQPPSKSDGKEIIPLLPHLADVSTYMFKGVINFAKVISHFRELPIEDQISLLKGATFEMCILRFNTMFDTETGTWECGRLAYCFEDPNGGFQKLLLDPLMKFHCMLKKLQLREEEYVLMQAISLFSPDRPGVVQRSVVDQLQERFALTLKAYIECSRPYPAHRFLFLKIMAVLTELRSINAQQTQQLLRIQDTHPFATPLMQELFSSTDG

[18] = MultiTox-Fluor Cytotoxicity Assay - LYMP1-002 - Dead Cells (AID 960);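 also: 0% = DMSO and 100% = tetraoctylammonium bromide; nearly all actives have a fitted effect of over 60% in size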
Procedure, shortened: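 Human lymphoblastoid LYMP1-002 cells, 2500/well, treated 16 h at 37 C; dead-cell protease cleavage of bis-AAF-R110 read by fluorescence (485/520); normalized to DMSO and 15 uM tetraoctylammonium bromide; AC50 from Hill fit.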

[19] = target: Peroxisome proliferator-activated receptor gamma (Homo sapiens) (UniProt P37231); experiment: qHTS assay for small molecule agonists of peroxisome proliferator-activated receptor gamma signaling (AID 588536; active = well fitted curve in the direction sought with a large enough effect in the signal ratio, with a control signal flat, not every such curve was filed as active; the % refers to the signal ratio;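 also: 0% = DMSO basal wells and 100% = rosiglitazone at 2 µM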)
Chain of Peroxisome proliferator-activated receptor gamma (Homo sapiens) (P37231 whole entry, looked up): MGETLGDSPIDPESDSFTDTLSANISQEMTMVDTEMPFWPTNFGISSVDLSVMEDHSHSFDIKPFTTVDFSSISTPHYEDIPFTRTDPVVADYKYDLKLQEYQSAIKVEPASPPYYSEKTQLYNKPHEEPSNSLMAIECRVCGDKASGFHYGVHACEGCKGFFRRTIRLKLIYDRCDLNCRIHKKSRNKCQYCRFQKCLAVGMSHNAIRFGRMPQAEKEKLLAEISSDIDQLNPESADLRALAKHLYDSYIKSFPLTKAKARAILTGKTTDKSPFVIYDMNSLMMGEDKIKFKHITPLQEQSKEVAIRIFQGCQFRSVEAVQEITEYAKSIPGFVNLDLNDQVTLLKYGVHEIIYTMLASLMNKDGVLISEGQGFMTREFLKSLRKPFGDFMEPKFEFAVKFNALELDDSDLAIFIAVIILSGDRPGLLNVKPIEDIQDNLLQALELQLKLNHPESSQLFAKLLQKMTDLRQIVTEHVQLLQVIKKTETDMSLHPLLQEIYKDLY
Procedure, shortened: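 HEK293 UAS-bla reporter line, 1% charcoal/dextran FBS; titration, 16 h, 37 C; CCF4 loading 2 h RT; fluorescence 460/530 nm. Normalized to rosiglitazone 2 uM = 100%, DMSO = 0%.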

[20] = qHTS drug screen for cell cycle checkpoint inhibitors in PARPi-resistant BRCA-mutant ovarian cancer cell lines. (AID 1963452; calls by dose curve; also: potency is read from the fitted curve at half-maximal effect); details: PEO1/OlaR viability, CellTiter-Glo luminescence, 96 h; for Z-AUC: stronger effect = lower value
Procedure, shortened: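 PEO1, PEO4 and PEO1/OlaR ovarian cancer cells, 600 per well, exposed 96 h at 37C to a dilution series. Viability read by CellTiter-Glo luminescence, normalized to DMSO and empty wells; activity summarized as Z-AUC.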

[21] = measured here: PEO1 parental Z-AUC

COC(=O)c1ccc(C)cc1
inactive: outcome [1] | outcome [2] | outcome [3] | Potency [4] | Potency [5] | Potency [6] | Potency [7] | Potency [8] | Potency [9] | activation [10] -15.8% | Potency [11] | outcome [12] | activity change % (negative = inhibition) [13] -22.1% and -12.5% | activation [14] 2.24% and -1.53% | Potency [15] | outcome [16] | max response [17] 1.84% and -0.952%

CC1=CC(C)(C)Nc2ccccc21
inactive: outcome [1] | outcome [2] | outcome [3] | Potency [5] | Potency [18] | Potency [6] | Potency [7] | Potency [8] | Potency [9] | outcome [19] | outcome [12] | activity change % (negative = inhibition) [13] -25% | activation [14] -2.38% and -0.537% | Potency [15] | outcome [16]
10 µM (active) and inactive: Potency [4]

CCCCOCCO
inactive: outcome [1] | outcome [2] | outcome [3] | Potency [4] | Potency [5] | Potency [18] | Potency [6] | Potency [7] | Potency [8] | Potency [9] | activation [10] -3.83% and -1.18% | Potency [11] | outcome [19] | outcome [12] | activity change % (negative = inhibition) [13] -4.64% and -15.2% | activation [14] -0.263% and -0.796% and -1.77% | Potency [15] | outcome [16]

COC(=O)c1ccc(C=O)cc1
inactive: outcome [1] | outcome [2] | outcome [3] | Potency [4] | Potency [5] | Potency [18] | Potency [6] | Potency [7] | Potency [8] | Potency [9] | activation [10] 8.1% and -8.49% | Potency [11] | outcome [19] | outcome [12] | activity change % (negative = inhibition) [13] 3.66% | activation [14] -0.565% and 0.101% | Potency [15] | outcome [16] | max response [17] -0.798% and -1.94%

CC(C)NC(=O)C1CCC(n2c(NC(=O)c3ccc(F)cc3)nc3ccc(CN4CCC(C(C)(C)O)CC4)cc32)CC1 (stereo unspecified)
-1.3: Z-AUC ([20]; measured here: PEO4 Z-AUC)
active: Potency [20] 8.48 µM
-1.17: Z-AUC [20, 21]

O=C(Nc1ccc(-c2ccnc(Nc3ccc(N4CCOCC4)cc3)n2)cc1)[C@@H]1CCCN1
0.0561: Z-AUC ([20]; measured here: PEO4 Z-AUC)
0.455: Z-AUC [20, 21]
inactive: Z-AUC [20] -0.466

Clc1cc(Cl)c(Cl)c(Cl)c1Cl
inactive: outcome [1] | outcome [2] | outcome [3] | Potency [5] | Potency [18] | Potency [6] | Potency [7] | Potency [8] | Potency [9] | activation [10] -4.89% and 1.1% | Potency [11] | outcome [12] | activity change % (negative = inhibition) [13] 4.53% and 17.6% | activation [14] -3.68% and 2.1% | Potency [15] | outcome [16] | max response [17] 0.274% and 3.7%

C/C=C\c1ccc(OC)cc1
inactive: outcome [1] | outcome [2] | outcome [3] | Potency [5] | Potency [18] | Potency [6] | Potency [7] | Potency [8] | Potency [9] | outcome [19] | activity change % (negative = inhibition) [13] 20.9% | outcome [16] | max response [17] 5.64%

COC(=O)CCCCC(=O)OC
inactive: outcome [1] | outcome [2] | outcome [3] | Potency [4] | Potency [5] | Potency [18] | Potency [7] | Potency [8] | Potency [9] | activation [10] 7.61% and 12.5% | Potency [11] | outcome [19] | outcome [12] | activity change % (negative = inhibition) [13] 22.1% and -0.698% and -15.8% | activation [14] -0.0209% and -1.5% | Potency [15] | outcome [16] | max response [17] 5.4% and -0.278% and 0.834%

CNC(=O)c1ccccc1Nc1nc(Nc2ccc3c(c2OC)CCC[C@H](N2CCN(CCO)CC2)C3)ncc1Cl
-0.58: Z-AUC ([20]; measured here: PEO4 Z-AUC)
inactive: Z-AUC [20] -0.709
-0.531: Z-AUC [20, 21]

Cc1ccccc1C
inactive: outcome [1] | outcome [2] | outcome [3] | Potency [4] | Potency [5] | Potency [18] | Potency [6] | Potency [7] | Potency [8] | Potency [9] | activation [10] -7.63% and -0.245% | Potency [11] | outcome [19] | outcome [12] | activity change % (negative = inhibition) [13] 8.96% and 15% | activation [14] -3.02% and -3.15% | Potency [15] | outcome [16] | max response [17] -1.06% and 4.02%
